PubChem BioAssay (NCI)
About 79,000 compounds went through this panel and 15% of them were active in at least one assay; those are over-represented in the sample as a whole. The source made the active and inactive calls. Rule as the data show it: active = growth inhibition above about 70%; inactive = the rest.

How the values were obtained:
[1] = NCI Yeast Anticancer Drug Screen. Data for the rad52 strain (AID 147);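 also: 0% = growth of vehicle-treated control cultures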; conditions: S. cerevisiae rad52 mutant growth inhibition, stronger effect = higher value
In short: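 Genetically altered yeast (DNA damage repair defect) treated with compound; inhibition calculated relative to vehicle.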

[2] = NCI Yeast Anticancer Drug Screen. Data for the wt1 strain (AID 149);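 also: 0% = growth of vehicle-treated wt1 cultures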; conditions: S. cerevisiae wt1 strain (SPY 50644) growth inhibition, stronger effect = higher value
In short: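 Compounds are added to wt1 yeast cultures. Growth is then measured. Inhibition is expressed relative to vehicle-treated controls.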

[3] = NCI Yeast Anticancer Drug Screen. Data for the rad50EPP+ strain (AID 151);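 also: 0% = growth of vehicle-treated control cultures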; conditions: S. cerevisiae rad50 mutant strain, stronger effect = higher value
In short: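 Strain rad50EPP+; compound exposure; % growth inhibition vs vehicle.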

[4] = NCI Yeast Anticancer Drug Screen. Data for the mgt1 strain (AID 153); conditions: S. cerevisiae mgt1 mutant growth inhibition, stronger effect = higher value
In short: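 Read-out: yeast growth inhibition vs vehicle control. Strain mgt1, drawn from a panel altered in DNA damage repair or cell cycle control.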

[5] = NCI Yeast Anticancer Drug Screen. Data for the rad50 strain (AID 155);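 also: 0% = growth of vehicle-only cultures of the same strain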; conditions: S. cerevisiae rad50 strain growth inhibition, stronger effect = higher value
In short: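 Inhibition values express reduced yeast growth in compound-treated cultures relative to vehicle-treated controls.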

[6] = NCI Yeast Anticancer Drug Screen. Data for the mec2-1 strain (AID 157); conditions: S. cerevisiae mec2-1 strain, stronger effect = higher value
In short: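 Cells of the genetically defined mec2-1 yeast strain are incubated with test compound. Inhibition of growth is calculated against vehicle-treated controls.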

[7] = NCI Yeast Anticancer Drug Screen. Data for the rad14 strain (AID 159);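 also: 0% = growth of vehicle-treated control cultures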; conditions: S. cerevisiae rad14 strain growth inhibition, stronger effect = higher value
In short: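 A mutant yeast strain defective in DNA damage repair is treated with compound; inhibition of its growth is scored against untreated, vehicle-exposed cultures.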

[8] = NCI Yeast Anticancer Drug Screen. Data for the sgs1 mgt1 strain (AID 161);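 also: 0% = growth of cultures given vehicle only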; conditions: S. cerevisiae sgs1 mgt1 strain, stronger effect = higher value
In short: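 Inhibition of yeast growth, normalised to vehicle-treated controls, is reported for a strain bearing genetic alterations in DNA damage repair.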

[9] = NCI Yeast Anticancer Drug Screen. Data for the CLN2oe strain (AID 163);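 also: 0% = growth of vehicle-only control cultures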; conditions: S. cerevisiae CLN2oe strain, stronger effect = higher value
In short: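 Strain altered in cell-cycle control, incubated with compound; growth compared to solvent-treated controls.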

[10] = NCI Yeast Anticancer Drug Screen. Data for the cln2 rad14 strain (AID 165);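 also: 0% = growth equal to vehicle treated cultures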; conditions: S. cerevisiae cln2 rad14 strain, stronger effect = higher value
In short: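 The screen exposed genetically defined yeast (cln2 rad14) to test compounds and scored growth inhibition relative to vehicle-treated controls.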

[11] = NCI Yeast Anticancer Drug Screen. Data for the bub3 strain (AID 167); conditions: S. cerevisiae bub3 mutant strain, stronger effect = higher value
In short: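 Steps: expose the mutant yeast strain to compound; grow alongside vehicle-treated cultures; measure growth; express inhibition against the vehicle cultures.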

[12] = NCI Yeast Anticancer Drug Screen. Data for the wt2 strain (AID 169);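 also: 0% = growth of vehicle-treated yeast cultures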; conditions: S. cerevisiae wt2 strain growth inhibition, stronger effect = higher value
In short: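 Steps: yeast strain treated with compound; growth recorded; inhibition calculated relative to cultures given vehicle alone.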

[13] = NCI Yeast Anticancer Drug Screen. Data for the mlh1 strain (AID 171);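 also: 0% = growth of vehicle-treated control cultures of the same strain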; conditions: S. cerevisiae mlh1 strain growth inhibition, stronger effect = higher value
In short: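 Yeast screen: mutant strain plus compound, growth scored against vehicle control wells.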

[14] = NCI Yeast Anticancer Drug Screen. Data for the sgs1 strain (AID 173);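 also: 0% = growth of vehicle-only control cultures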; conditions: S. cerevisiae sgs1 mutant, stronger effect = higher value
In short: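 Inhibition of yeast growth served as the measure. The mutant strain was treated with each compound, and growth was normalised to cultures receiving vehicle alone.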

[15] = NCI Yeast Anticancer Drug Screen. Data for the mlh1 rad18 strain (AID 175); conditions: S. cerevisiae mlh1 rad18 strain growth inhibition, stronger effect = higher value
In short: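 Compound-treated yeast growth, normalised to vehicle controls. Strain bears defined DNA repair mutations.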

[16] = NCI Yeast Anticancer Drug Screen. Data for the rad18 strain (AID 177); conditions: S. cerevisiae rad18 mutant growth inhibition, stronger effect = higher value
In short: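 Inhibition values reflect reduced yeast growth compared with vehicle-treated controls, using a strain engineered with a DNA damage repair defect.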

[17] = at 5.0 µM (retest, dose inferred, filed as 0.5)
[18] = at 50.0 µM (retest, dose inferred, filed as 5.0)

Measured: growth inhibition

Oc1cccc2c(Cl)ccnc12
active: [1]; at 3.7 µM 99% | [1]; at 11.0 µM 99% | [1]; at 33.0 µM 95% | [1]; at 100.0 µM 98% | [2]; at 3.7 µM 98% | [2]; at 33.0 µM 97% | [2]; at 100.0 µM 99% | [3]; at 1.2 µM 83% | [3]; at 3.7 µM 102% | [3]; at 11.0 µM 81% | [3]; at 33.0 µM 97% | [3]; at 100.0 µM 97% | [4]; at 3.7 µM 99% | [4]; at 11.0 µM 98% | [4]; at 33.0 µM 95% | [4]; at 100.0 µM 98% | [5]; at 3.7 µM 100% | [5]; [17] 99% | [5]; at 11.0 µM 98% | [5]; at 33.0 µM 97% | [5]; [18] 99% | [5]; at 50.0 µM 91.5% | [5]; at 100.0 µM 97% | [6]; [17] 99% | [6]; at 11.0 µM 99% | [6]; at 33.0 µM 97% | [6]; [18] 99% | [6]; at 50.0 µM 93.2% | [6]; at 100.0 µM 99% | [7]; at 3.7 µM 99% | [7]; at 11.0 µM 99% | [7]; at 33.0 µM 96% | [7]; at 100.0 µM 98% | [8]; [18] 99% | [8]; at 50.0 µM 93.8% | [9]; at 3.7 µM 96% | [9]; at 11.0 µM 97% | [9]; at 33.0 µM 93% | [9]; at 100.0 µM 97% | [10]; [18] 99% | [10]; at 50.0 µM 91.8% | [11]; [17] 93% | [11]; at 11.0 µM 98% | [11]; at 33.0 µM 92% | [11]; [18] 100% | [11]; at 50.0 µM 92.8% | [11]; at 100.0 µM 97% | [12]; at 3.7 µM 97% | [12]; at 11.0 µM 98% | [12]; at 33.0 µM 97% | [12]; at 100.0 µM 98% | [13]; at 3.7 µM 99% | [13]; at 11.0 µM 98% | [13]; at 33.0 µM 97% | [13]; at 100.0 µM 99% | [14]; at 3.7 µM 99% | [14]; at 11.0 µM 99% | [14]; at 33.0 µM 96% | [14]; at 100.0 µM 98% | [15]; [17] 100% | [15]; [18] 99% | [15]; at 50.0 µM 91% | [16]; at 3.7 µM 98% | [16]; at 11.0 µM 97% | [16]; at 33.0 µM 92% | [16]; at 100.0 µM 97%
inactive: [1]; at 1.2 µM 42% | [2]; at 1.2 µM 47% | [2]; at 11.0 µM 38% | [4]; at 1.2 µM 41% | [5]; at 1.2 µM 43% | [6]; at 1.2 µM 39% | [6]; at 3.7 µM 63% | [7]; at 1.2 µM 37% | [8]; [17] -5% | [9]; at 1.2 µM 52% | [10]; [17] 43% | [11]; at 1.2 µM 32% | [11]; at 3.7 µM 54% | [12]; at 1.2 µM 38% | [13]; at 1.2 µM 27% | [14]; at 1.2 µM 36% | [16]; at 1.2 µM 33%

O=C1Nc2ccc(Cl)c(I)c2C1=O
inactive: [1]; at 1.2 µM 3% | [1]; at 3.7 µM 10% | [1]; at 11.0 µM 7% | [1]; at 33.0 µM 32% | [2]; at 1.2 µM -11% | [2]; at 3.7 µM -13% | [2]; at 11.0 µM -11% | [2]; at 33.0 µM -14% | [2]; at 100.0 µM 45% | [3]; at 1.2 µM 28% | [3]; at 3.7 µM 35% | [3]; at 11.0 µM 44% | [3]; at 33.0 µM 65% | [4]; at 1.2 µM -11% | [4]; at 3.7 µM -13% | [4]; at 11.0 µM -5% | [4]; at 33.0 µM -3% | [4]; at 100.0 µM 59% | [5]; at 1.2 µM -6% | [5]; at 3.7 µM -11% | [5]; [17] -13% | [5]; at 11.0 µM -23% | [5]; at 33.0 µM 26% | [5]; [18] 60% | [5]; at 50.0 µM 35.5% | [6]; at 1.2 µM 2% | [6]; at 3.7 µM 16% | [6]; [17] 3% | [6]; at 11.0 µM 16% | [6]; at 33.0 µM 10% | [6]; [18] 6% | [6]; at 50.0 µM 62.4% | [6]; at 100.0 µM 58% | [7]; at 1.2 µM 8% | [7]; at 3.7 µM -1% | [7]; at 11.0 µM 1% | [7]; at 33.0 µM 11% | [8]; [17] -1% | [8]; [18] 17% | [8]; at 50.0 µM 41.9% | [9]; at 1.2 µM 5% | [9]; at 3.7 µM 21% | [9]; at 11.0 µM -1% | [9]; at 33.0 µM 5% | [9]; at 100.0 µM 47% | [10]; [17] 1% | [10]; [18] 32% | [10]; at 50.0 µM 37.1% | [11]; at 1.2 µM -14% | [11]; at 3.7 µM -5% | [11]; [17] -23% | [11]; at 11.0 µM -4% | [11]; at 33.0 µM 5% | [12]; at 1.2 µM -1% | [12]; at 3.7 µM 0% | [12]; at 11.0 µM 3% | [12]; at 33.0 µM 2% | [12]; at 100.0 µM 52% | [13]; at 1.2 µM 31% | [13]; at 3.7 µM 29% | [13]; at 11.0 µM 27% | [13]; at 33.0 µM 36% | [14]; at 1.2 µM 21% | [14]; at 3.7 µM 23% | [14]; at 11.0 µM 26% | [14]; at 33.0 µM 36% | [15]; [17] 0% | [15]; [18] 68% | [15]; at 50.0 µM 67.2% | [16]; at 1.2 µM 28% | [16]; at 3.7 µM 30% | [16]; at 11.0 µM 29% | [16]; at 33.0 µM 41%
active: [1]; at 100.0 µM 84% | [3]; at 100.0 µM 79% | [5]; at 100.0 µM 88% | [7]; at 100.0 µM 84% | [11]; [18] 70% | [11]; at 50.0 µM 79% | [11]; at 100.0 µM 90% | [13]; at 100.0 µM 83% | [14]; at 100.0 µM 92% | [16]; at 100.0 µM 91%

CC(C)C1=CC2=C[C@H](O)[C@H]3C(C)(C)CCC[C@]3(C)C2=C(O)C1=O
active: [1]; at 11.0 µM 99% | [1]; at 33.0 µM 99% | [1]; at 100.0 µM 94% | [2]; at 11.0 µM 99% | [2]; at 33.0 µM 99% | [2]; at 100.0 µM 94% | [3]; at 33.0 µM 97% | [3]; at 100.0 µM 94% | [4]; at 11.0 µM 99% | [4]; at 33.0 µM 99% | [4]; at 100.0 µM 95% | [5]; at 11.0 µM 98% | [5]; at 33.0 µM 98% | [5]; [18] 98% | [5]; at 50.0 µM 92.8% | [5]; at 100.0 µM 93% | [6]; at 11.0 µM 95% | [6]; at 33.0 µM 99% | [6]; [18] 99% | [6]; at 50.0 µM 93.5% | [6]; at 100.0 µM 96% | [7]; at 11.0 µM 100% | [7]; at 33.0 µM 99% | [7]; at 100.0 µM 95% | [8]; [18] 98% | [8]; at 50.0 µM 93.3% | [9]; at 11.0 µM 76% | [9]; at 33.0 µM 99% | [9]; at 100.0 µM 95% | [10]; [18] 98% | [10]; at 50.0 µM 91.5% | [11]; at 11.0 µM 79% | [11]; at 33.0 µM 99% | [11]; [18] 98% | [11]; at 50.0 µM 92.3% | [11]; at 100.0 µM 96%
inactive: [1]; at 1.2 µM 7% | [1]; at 3.7 µM 38% | [2]; at 1.2 µM -3% | [2]; at 3.7 µM 13% | [3]; at 1.2 µM 0% | [3]; at 3.7 µM 19% | [3]; at 11.0 µM 69% | [4]; at 1.2 µM -3% | [4]; at 3.7 µM -7% | [5]; at 1.2 µM -6% | [5]; at 3.7 µM 13% | [5]; [17] 29% | [6]; at 1.2 µM -3% | [6]; at 3.7 µM -1% | [6]; [17] 54% | [7]; at 1.2 µM 6% | [7]; at 3.7 µM 23% | [8]; [17] 68% | [9]; at 1.2 µM -4% | [9]; at 3.7 µM 4% | [10]; [17] 8% | [11]; at 1.2 µM 2% | [11]; at 3.7 µM 9% | [11]; [17] 41%
